From PubChem BioAssay AID720597 (Broad Institute, 2013)
Potency and affinity values are given separately. Activity calls are given as the source filed them.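 Rule for the calls: active = fitted half-maximal dose no more than twice the top valid tested dose, for compounds that lower signal; inconclusive = fit invalid, or curve flat with activity between -70 and -30; inactive = potency past limit, curve flat within ±30, or signal increasing.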

Target: NAD-dependent protein deacylase sirtuin-5, mitochondrial (Homo sapiens) (UniProt Q9NXA8)
Assay: blockers of sirtuin-5 peptide desuccinylation – biochemical, fluorescence imaging, cherry-pick, set 6, dose response (AID 720597);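 note: lower AMC signal can also come from blocking the trypsin step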
Conditions: Purified SirT5, succinyl-peptide-AMC/trypsin fluorescence; series mostly up to 15 µM

NAD-dependent protein deacylase sirtuin-5, mitochondrial (Homo sapiens), sequence (Q9NXA8 whole entry, looked up): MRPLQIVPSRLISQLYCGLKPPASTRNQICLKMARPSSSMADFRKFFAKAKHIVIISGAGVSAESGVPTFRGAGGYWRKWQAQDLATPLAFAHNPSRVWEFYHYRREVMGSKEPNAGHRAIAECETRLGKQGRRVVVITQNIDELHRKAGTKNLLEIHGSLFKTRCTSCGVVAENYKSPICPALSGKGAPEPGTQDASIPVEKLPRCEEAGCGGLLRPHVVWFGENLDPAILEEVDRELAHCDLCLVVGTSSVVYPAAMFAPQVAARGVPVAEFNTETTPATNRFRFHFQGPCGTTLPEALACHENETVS

outcome, inactive:
COc1ccc(S(=O)(=O)Nc2ccc3c(c2)C(=O)N([C@@H](C)CO)C[C@@H](C)[C@@H](CN(C)S(=O)(=O)c2ccc(Cl)cc2)OCCCC[C@H](C)O3)cc1, C[C@H](CO)N1C[C@H](C)[C@H](CN(C)Cc2ccc(C(F)(F)F)cc2)Oc2c(NC(=O)c3nc4ccccc4s3)cccc2C1=O, CO[C@H](CN(C)Cc1nccs1)[C@@H](C)CN([C@@H](C)CO)S(=O)(=O)c1ccc(C)cc1, O=C(CCN1CCCCC1)N[C@@H]1CC[C@H](CC(=O)N2CCC(Cc3ccccc3)CC2)O[C@@H]1CO, COc1ccc(S(=O)(=O)N(C)C[C@H]2Oc3ncc(/C=C/c4ccccc4)cc3C(=O)N([C@H](C)CO)C[C@@H]2C)cc1, Cc1ccc(S(=O)(=O)Nc2ccc3c(c2)C(=O)N([C@@H](C)CO)C[C@H](C)[C@@H](CN(C)S(=O)(=O)c2ccccc2)OCCCC[C@@H](C)O3)cc1, C[C@@H]1CN([C@@H](C)CO)C(=O)c2cc(NC(=O)Cc3cn(C)c4ccccc34)ccc2O[C@@H]1CN(C)Cc1ccc(Oc2ccccc2)cc1, CCCC#Cc1ccc2c(c1)O[C@H](CN(C)C(=O)Nc1ccccc1F)[C@@H](C)CN([C@H](C)CO)S2(=O)=O, C[C@H](O)C#Cc1ccc2c(c1)O[C@H](CN(C)Cc1ccc(-c3ccccc3)cc1)[C@H](C)CN([C@@H](C)CO)S2(=O)=O, COc1ccc(S(=O)(=O)Nc2ccc3c(c2)C(=O)N([C@@H](C)CO)C[C@@H](C)[C@@H](CN(C)S(=O)(=O)c2ccccc2)OCCCC[C@@H](C)O3)cc1
